Assay results reported in PubChem BioAssay.
The source made the active and inactive calls. Unless noted, the rule behind the calls is not given here.

Columns and labels:
[1] = resazurin metabolic signal in HepG2 cells – cell-based, resazurin fluorescence, 24 h, PK04 Diversity Set, profiling panel (AID 1172); conditions: HepG2 viability, higher = more signal
[2] = budding yeast growth changes without added modifier – OD600, strain BY4716, 24 h, basal condition, primary screen (AID 1173); conditions: S. cerevisiae BY4716 growth, OD600, 24 h; higher = more signal, called active from +8 up or from −8 down
[3] = viability profiling in MM1S myeloma cells – cell-based, resazurin fluorescence, basal, 24 h, PK04 Diversity Set, profiling panel (AID 1174); conditions: higher = more signal, called active from +8 up or from −8 down;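 note: MM1S multiple myeloma cell line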
[4] = molecular target: Dihydroorotate dehydrogenase (quinone), mitochondrial (Plasmodium falciparum (isolate 3D7)) (UniProt Q08210); assay: inhibition of P. falciparum DHODH – biochemical, C-terminal His tag, absorbance 600 nm, primary screen (AID 1175); conditions: PfDHODH enzyme, DCIP absorbance 600 nm; higher = more signal, called active from +8 up or from −8 down;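 note: recombinant parasite enzyme with a five histidine tag at its C terminus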
[5] = inhibition of PAO1 biofilm formation – strain PAO1, LB-PBS medium, absorbance 600 nm, primary screen (AID 1176); conditions: P. aeruginosa PAO1 growth/biofilm, A600, 12 h; higher = more signal
[6] = growth modulation of vineyard yeast isolate – strain RM11-1a, OD600, basal, 24 h, primary screen (AID 1177);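 note: cultures grown under basal conditions with no added stressor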; conditions: S. cerevisiae RM11-1a growth, OD600, 24 h; higher = more signal, called active from +8 up or from −8 down
[7] = growth of efflux-deficient E. coli DRC39 – strain DRC39, OD650, 24 h, E. coli filamentation inducers, primary screen (AID 1178);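 note: growth measured as culture turbidity by optical density at 650 nm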; conditions: E. coli DRC39 acrAB, higher = more signal, called active from +8 up or from −8 down
[8] = growth of efflux-deficient E. coli DRC39 – strain DRC39, OD650, 48 h, E. coli filamentation inducers, primary screen (AID 1179);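 note: screen aims at cell division blockers that make cells filament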; conditions: E. coli DRC39 delta-acrAB growth, higher = more signal, called active from +8 up or from −8 down
[9] = viability profiling in RPMI8226 myeloma cells – cell-based, resazurin fluorescence, basal, 24 h, PK04 Diversity Set, profiling panel (AID 1180); conditions: higher = more signal;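 note: RPMI8826 multiple myeloma cell line at 5000 cells per well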
[10] = molecular target: E3 ubiquitin-protein ligase XIAP (Homo sapiens) (UniProt P98170); assay: small molecules binding XIAP protein – biophysical, small-molecule microarray, fluorescence 635 nm, primary screen (AID 1181); conditions: higher = more signal;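 note: score merges 667 nm emission and signal to noise over triplicate slides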
[11] = tested on: XIP peptide (Xip251-270) binding; assay: XIP fragment 251-270 binding compounds – biochemical, small-molecule microarray, fluorescence 635/667 nm, 0.1 µg/mL protein, primary screen (AID 1182); conditions: fluorescent protein binding, 635 nm, higher = more signal, called active from +8 up or from −8 down
XIP peptide (Xip251-270) = assay: compounds binding XIP fragment 251-270 – biochemical, small-molecule microarray, fluorescence 635/667 nm, 0.5 µg/mL protein, primary screen (AID 1183); conditions: fluorescence 635 nm, higher = more signal
[12] = blood-stage malaria parasite viability loss – strain 3D7, DAPI fluorescence, 100 nL, primary screen (AID 1184);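 note: parasites grown inside human red blood cells in medium with human serum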; conditions: P. falciparum 3D7 growth, 3 d, higher = more signal
[13] = molecular target: Homeobox protein Hox-A13 (Mus musculus) (UniProt Q62424); assay: disruptors of Hoxa13 oligonucleotide interaction – biochemical, fluorescence polarization, labeled oligonucleotide, primary screen (AID 1185); conditions: Hoxa13:DNA binding, 15 min, higher = more signal, called active from +8 up or from −8 down
[14] = blockers of DNA damage checkpoint Chk1 activation – imaging, HeLa, hydroxyurea, phospho-Chk1 antibody, percent positive cells, primary screen (AID 1186); conditions: hydroxyurea-induced phospho-Chk1 immunofluorescence imaging, higher = more signal
[15] = blockers of DNA damage checkpoint Chk1 activation – imaging, HeLa, hydroxyurea, phospho-Chk1 nuclear intensity, primary screen (AID 1187); conditions: hydroxyurea-induced phospho-Chk1 immunofluorescence imaging, higher = more signal

Chain of E3 ubiquitin-protein ligase XIAP (Homo sapiens) (P98170 whole entry, looked up, the tested form may be a part): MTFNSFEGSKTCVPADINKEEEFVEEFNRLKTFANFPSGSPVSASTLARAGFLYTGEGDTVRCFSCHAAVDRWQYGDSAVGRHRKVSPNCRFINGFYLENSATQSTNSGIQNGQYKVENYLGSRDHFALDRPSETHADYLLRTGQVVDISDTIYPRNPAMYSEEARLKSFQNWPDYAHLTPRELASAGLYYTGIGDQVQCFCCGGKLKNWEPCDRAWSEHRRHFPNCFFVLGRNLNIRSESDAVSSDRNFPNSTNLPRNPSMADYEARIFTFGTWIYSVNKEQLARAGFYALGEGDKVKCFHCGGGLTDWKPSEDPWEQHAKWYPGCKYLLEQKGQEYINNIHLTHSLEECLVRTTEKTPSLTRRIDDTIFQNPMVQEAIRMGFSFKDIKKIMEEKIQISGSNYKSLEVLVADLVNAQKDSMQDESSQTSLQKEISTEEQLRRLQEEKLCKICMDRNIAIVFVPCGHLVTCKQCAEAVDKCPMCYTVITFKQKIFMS
Chain of Homeobox protein Hox-A13 (Mus musculus) (Q62424 whole entry, looked up): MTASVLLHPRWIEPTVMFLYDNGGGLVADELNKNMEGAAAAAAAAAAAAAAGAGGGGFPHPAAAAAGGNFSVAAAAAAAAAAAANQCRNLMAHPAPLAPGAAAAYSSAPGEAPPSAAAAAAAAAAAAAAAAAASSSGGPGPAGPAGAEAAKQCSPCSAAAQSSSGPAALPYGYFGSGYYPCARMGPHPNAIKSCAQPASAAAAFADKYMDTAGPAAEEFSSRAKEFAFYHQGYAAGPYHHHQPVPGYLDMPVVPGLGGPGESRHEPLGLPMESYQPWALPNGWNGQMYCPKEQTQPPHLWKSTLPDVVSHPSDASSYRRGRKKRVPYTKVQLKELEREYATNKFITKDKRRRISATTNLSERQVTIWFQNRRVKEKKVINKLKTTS
Chain of Dihydroorotate dehydrogenase (quinone), mitochondrial (Plasmodium falciparum (isolate 3D7)) (Q08210 whole entry, looked up): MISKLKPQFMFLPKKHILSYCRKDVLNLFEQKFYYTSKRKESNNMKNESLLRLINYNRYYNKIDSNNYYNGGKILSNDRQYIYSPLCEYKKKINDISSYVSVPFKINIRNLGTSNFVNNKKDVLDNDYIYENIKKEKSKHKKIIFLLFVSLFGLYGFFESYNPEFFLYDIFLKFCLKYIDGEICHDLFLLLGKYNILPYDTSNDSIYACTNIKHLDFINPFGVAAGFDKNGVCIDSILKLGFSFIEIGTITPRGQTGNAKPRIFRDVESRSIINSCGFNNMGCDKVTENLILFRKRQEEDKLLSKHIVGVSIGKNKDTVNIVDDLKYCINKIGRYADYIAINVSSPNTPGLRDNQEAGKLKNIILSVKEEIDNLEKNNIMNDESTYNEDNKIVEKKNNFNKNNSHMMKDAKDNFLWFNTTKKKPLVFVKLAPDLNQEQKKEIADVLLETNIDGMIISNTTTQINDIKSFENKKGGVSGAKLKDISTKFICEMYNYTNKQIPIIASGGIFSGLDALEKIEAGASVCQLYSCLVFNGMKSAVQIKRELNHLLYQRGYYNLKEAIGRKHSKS

| SMILES | z-score [1] | z-score [2] | z-score [3] | composite z-score [4] | z-score [5] | z-score [6] | z-score [7] | z-score [8] | z-score [9] | composite z-score [10] | composite z-score [11] | composite z-score (XIP peptide (Xip251-270)) | z-score [12] | z-score [13] | z-score [14] | z-score [15] |
| --- | --- | --- | --- | --- | --- | --- | --- | --- | --- | --- | --- | --- | --- | --- | --- | --- |
| CN1C(=O)C2C=CC(C(O)C3=C[C@H]4C[C@@H](C3)C4(C)C)N(Nc3ccc([N+](=O)[O-])cc3[N+](=O)[O-])C2C1=O (stereo not given in full) | -0.241 | 0.473 (inactive) | -0.569 (inactive) | -0.0042 (inactive) | 0.434 (inactive) | 1 (inactive) | -0.146 (inactive) | -0.476 (inactive) | 0.116 | 0.772 | 0.334 (inactive) | 0.704 | 0.395 | -3.59 (inactive) | -0.21 (inactive) | -0.257 (inactive) |
| COC(=O)C(CC#Cc1ccc2c(c1)[C@]1(C(=O)N2)[C@H](C(=O)N2CCCCCCC2)[C@H]2C(=O)O[C@H](c3ccccc3)[C@H](c3ccccc3)N2[C@@H]1c1ccccc1OCCO)C(=O)OC | -0.198 | 0.946 (inactive) | -0.0924 (inactive) | -4.91 (inactive) | 1.22 (inactive) | 0.0478 (inactive) | -1.19 (inactive) | -0.513 (inactive) | 0.218 | 2.41 | 8 (inactive) | 1.04 | -2.21 | 1.03 (inactive) | 0.0041 (inactive) | 0.0484 (inactive) |
| [N-]=[N+]=Nc1ccccc1[C@@H]1OC(c2ccc(OCCCO)cc2)=N[C@]1(CCS(=O)(=O)c1ccccc1)C(=O)O | 0.97 | -0.14 (inactive) | -0.3 (inactive) | -23.4 (active) | -0.884 (inactive) | 0.82 (inactive) | 0.277 (inactive) | 0.82 (inactive) | 0.205 | 0.125 | 0.97 (inactive) | 0.727 | -1.19 | -4.69 (inactive) | -0.273 (inactive) | -0.0293 (inactive) |
| CN(C)CCCC[C@@H]1NC(=O)[C@H]2C[C@@H](C(=O)NCCCCCNC(=O)CS)[C@@H](c3ccc(O)cc3)N2C1=O | -0.0707 | -0.691 (inactive) | 0.518 (inactive) | 0.419 (inactive) | -0.13 (inactive) | -0.158 (inactive) | -0.297 (inactive) | 0.326 (inactive) | 0.108 | -0.0344 | -0.276 (inactive) | 0.903 | -0.282 | -2.09 (inactive) | 0.358 (inactive) | 0.155 (inactive) |
| [N-]=[N+]=NCc1ccccc1[C@@H]1OC(c2ccc(OCCCO)cc2)=N[C@]1(Cc1ccccc1N=[N+]=[N-])C(N)=O | -0.0426 | -2.11 (inactive) | -0.727 (inactive) | 0.0263 (inactive) | 0.603 (inactive) | 0.604 (inactive) | 0.333 (inactive) | -0.37 (inactive) | -1.2 | 0.0656 | 0.411 (inactive) | 0.785 | -1.63 | -3.75 (inactive) | 0.135 (inactive) | 0.278 (inactive) |
| COc1ccc([Si](C)(C)[C@@H]2[C@@H](CCO)O[C@]3(C(=O)N(Cc4ccccc4)c4ccc(N(C=O)c5ccccc5)cc43)[C@H]2C)cc1 | -0.131 | 1.59 (inactive) | -1.54 (inactive) | 0.186 (inactive) | 3.19 (inactive) | 5.4 (inactive) | 1.23 (inactive) | 0.843 (inactive) | -1.6 | 0.0031 | 0.581 (inactive) | 0.573 | -2.79 | -0.204 (inactive) | -1.32 (inactive) | -0.697 (inactive) |
| O=C(CS)NCCCCCCNC(=O)[C@H]1C[C@H]2C(=O)N3CCC[C@H]3C(=O)N2[C@H]1c1ccc(O)cc1 | 0.301 | 0.152 (inactive) | -0.868 (inactive) | -0.504 (inactive) | 0.0499 (inactive) | -0.458 (inactive) | -0.144 (inactive) | -0.516 (inactive) | -0.563 | 0.115 | 0.573 (inactive) | 0.646 | -0.38 | -2.8 (inactive) | -0.508 (inactive) | -0.19 (inactive) |
| [N-]=[N+]=NCc1ccccc1C[C@@]1(C(=O)NCc2ccccc2)N=C(c2ccc(OCCCO)cc2)O[C@@H]1c1ccccc1CN=[N+]=[N-] | -0.594 | 0.548 (inactive) | -0.709 (inactive) | -0.067 (inactive) | 1.74 (inactive) | 1.28 (inactive) | 0.561 (inactive) | 0.678 (inactive) | -0.538 | -0.174 | 0.804 (inactive) | 0.735 | -2.59 | 3.34 (inactive) | -0.174 (inactive) | -0.332 (inactive) |
| Cc1ccccc1/C=C/C=O | 0.779 | -1.94 (inactive) | 0.971 (inactive) | -0.464 (inactive) | -0.0902 (inactive) | -0.412 (inactive) | 1.23 (inactive) | 1.45 (inactive) | 1.36 | -0.141 | 0.958 (inactive) | 0.532 | -0.198 | -0.848 (inactive) | 0.133 (inactive) | 0.0525 (inactive) |
| COc1ccc(CCNC(=O)[C@@]2(C)c3ccccc3C(=O)N(Cc3ccccc3)[C@H]2c2ccc(CO)cc2)cc1 | 0.976 | -1.12 (inactive) | 0.617 (inactive) | -0.984 (inactive) | 0.938 (inactive) | -0.803 (inactive) | 0.605 (inactive) | 0.535 (inactive) | 1.43 | -0.138 | 1.12 (inactive) | 0.859 | -1.93 | -4.95 (inactive) | -0.281 (inactive) | -0.173 (inactive) |
